Source: PubChem BioAssay AID1814 (Broad Institute, 2009)
Hit rate of the full screen: of about 300,000 compounds, about 22,000 (7.3%) were called active. Not shown: some 2% with an inconclusive outcome. Many of the other results were omitted from the sample, so actives are more common in it than they were. Unmarked numbers belong to inactive results. No stated cut-off is given here; in the data, active means activity score below about -60%; inconclusive means mostly about -28% to -61%; inactive means positive scores.

Assay: Activators working through SNCA 5'UTR binding (MLPCN) (AID 1814)
Settings: alpha-synuclein 5'UTR reporter, activators screen; hits give low values; tested at 7.5 µM

SMILES | activity score
CC(C)(C)c1ccc(Oc2ccc(N)cc2)cc1 | 112%
COc1ccc(CNC(=O)c2ccc3oc(C(C)C)nc3c2)cc1 | -118% (active)
O=C(Nc1ccc2sc3ccccc3c(=O)c2c1)c1ccccc1Cl | -135% (active)
COc1ccc(-n2nnnc2-c2nc3ccccc3s2)cc1 | -77.3% (active)
COc1ccc(Nc2cc(=O)oc3ccccc23)cc1 | -97.7% (active)
O=C(CSc1ccccc1)Nc1ccc(C(=O)Nc2cccc(O)c2)cc1 | -104% (active)
CCOC(=O)N/N=C/c1cn(Cc2ccccc2Cl)c2ccccc12 | 42.5%
O=C(CSCc1ccccc1)Nc1ccccc1 | -126% (active)
O=C(CSCc1ccccc1)N1CCc2ccccc21 | -92.8% (active)
Cc1ccc(NC(=O)Nc2ccc3oc(C)nc3c2)cc1 | -272% (active)
O=C(Cc1ccc(Br)cc1)N1CCN(c2ccccn2)CC1 | -73.7% (active)
COc1cc(NC(=O)c2ccc(-c3csc(C)n3)cc2)c(OC)cc1Cl | -64.4% (active)
CCN(CC)CCOc1ccc2c(c1)C(=NNC(=O)c1ccccn1)c1cc(OCCN(CC)CC)ccc1-2 | 109%
CCn1nnnc1SCC(=O)c1ccc(C)cc1C | -81% (active)
COC(=O)c1ccc(CNC(=O)c2ccc3oc(C(C)C)nc3c2)cc1 | -95.9% (active)
CCN1CCN(C(=O)CSc2ccc(C)cc2)CC1 | -69.7% (active)
CCn1c(SCC(=O)Nc2cccc(F)c2)nnc1-c1cc2cc(Br)ccc2o1 | -71.9% (active)
COC(=O)Cc1[nH]n(-c2nc3ccccc3s2)c(=O)c1C(C)=Nc1ccc(OC)cc1 | 68.9%
Cc1cccc(NC(=O)Cc2ccc(Br)cc2)n1 | -90.2% (active)
CC(C)(C)c1ccc(NC(=O)NCc2ccco2)cc1 | -123% (active)
O=C(Nc1cccc(O)c1)c1ccc(C(=O)c2ccccc2)o1 | -120% (active)
O=C(CN1CCCCCC1)Nc1ccc(Br)cc1Br | -101% (active)

SMILES | activity score
CN1CCN(c2ccc(NC(=O)c3ccc4c(c3)OCCO4)cc2Cl)CC1 | -66.8% (active)
Cc1cnc(NC(=O)c2ccc(Cl)nc2)s1 | -97.1% (active)
Nc1nonc1-n1nnc(C(=O)N/N=C/c2cc(Br)ccc2O)c1CSC1=NCCS1 | 94.1%
COc1cccc(-c2nnc(N(C)C(=O)c3ccno3)s2)c1 | -79.4% (active)
O=C(CSCc1ccc(Cl)cc1)N1CCCCC1 | -102% (active)
COc1ccc(C(=O)c2c3ccc([N+](=O)[O-])cc3[n+]([O-])n2CCCN)cc1 | 63.1%
COc1ccc(-c2csc3nc(-c4ccccc4F)oc(=O)c23)cc1OC | -63.1% (active)
CC1C/C(=N/NC(=O)c2cccs2)CC(C)(C)C1 (stereo not drawn) | -101% (active)
COc1cccc(/C=C2\C=C(c3ccc(C)cc3)OC2=O)c1OC(C)=O | -65.8% (active)
CCOC(=O)c1cccc(NC(=O)c2ccc(F)cc2F)c1 | -127% (active)
O=C(Cc1c(F)cccc1Cl)Nc1ncc([N+](=O)[O-])s1 | -133% (active)
Clc1ccc(-c2csc(-c3ccncc3)n2)cc1 | -135% (active)
COc1cc(/C=N/n2c(C)n[nH]c2=S)ccc1OCc1ccccc1 | -106% (active)
COC(=O)c1ccc(Nc2ncnc3sccc23)cc1 | -125% (active)
Cc1cccc(-c2noc(-c3ccc(F)cc3)n2)c1 | -101% (active)
CCc1nonc1NC(=O)c1oc2ccc(Cl)cc2c1C | -90.7% (active)
COc1ccc(N2CCN(C(=O)c3cccs3)CC2)cc1 | -69.4% (active)
COc1ccc(CC(=O)N/N=C(\C)c2ccccn2)cc1 | 77.7%
CN(C(=O)c1ccccn1)c1nnc(-c2ccccn2)s1 | -110% (active)
Cc1ccc(-c2nc(C#N)c(NCCCn3ccnc3)o2)cc1 | -87% (active)
O=C(/C=C/c1ccc(N2CCOCC2)cc1)c1ccccc1 | -152% (active)
CCOc1ccc(N/C=C/C(=O)c2cc(OC)c(OC)c(OC)c2)cc1 | -117% (active)

SMILES | activity score
CN1C(=O)/C(=C\c2cc(Br)cs2)c2ccccc21 | -188% (active)
COc1cc(OC)cc(-c2nc(=S)n3ccsc3n2)c1 | -77.6% (active)
OCCCNc1nccc(-c2cc(Nc3cccc(Cl)c3)ncn2)n1 | 73.3%
C=CCNC(=O)c1cc(-c2ccccc2O)on1 | -65.4% (active)
Cc1cc(C(=O)NNC(=S)Nc2ccccc2C)cs1 | -135% (active)
S=c1[nH]nc(-c2cccnc2)n1/N=C/C(Cl)=C\c1ccccc1 | -177% (active)
O=c1oc2ccccc2cc1-c1cn(-c2ccccc2)c(=S)[nH]1 | 119%
O=C(NC(=S)Nc1ccccc1C(=O)O)c1ccc(-c2ccc(Br)cc2)o1 | -123% (active)
CC(C)CC(=O)N/C(N)=N/c1nc2ccccc2s1 | -93.4% (active)
O=C(Nc1ccn(Cc2ccccc2)n1)c1cccc(F)c1 | -95.8% (active)
C(=N\Nc1ccc2ccccc2n1)/c1ccc2c(c1)OCO2 | 88.2%
CN1CCN(c2ccc(NC(=O)c3ccccc3)cc2)CC1 | -102% (active)
COc1ccccc1-c1nnc(NC(=O)c2ccc3ncsc3c2)o1 | -132% (active)
CC(=O)c1cc(C#N)c(SCC(=O)Nc2nccs2)nc1C | -110% (active)
COc1ccc(C(=O)O/N=C(\N)c2ccccn2)cc1[N+](=O)[O-] | -177% (active)
O=C(Nc1ccc2c(c1)OCCO2)c1ccoc1 | -84.8% (active)
COc1cc2c(cc1/C=C1/NC(=O)N(c3ccccc3)C1=O)OCO2 | -142% (active)
CCOC(=O)c1cc2cc(C)ccc2[nH]1 | -132% (active)
NC(=O)c1c(NC(=O)c2ccccc2)sc2c1CCCC2 | -148% (active)
CC(=O)NNC(=O)c1csc(Cc2c(Cl)sc3ccc(Cl)cc23)n1 | 67.1%
Cc1ccc(OCc2cc(C(=O)N(C)CCc3ccccc3)no2)cc1C | -115% (active)
CCc1ccc2c(c1)C1(NN=C(c3ccccc3)S1)C(=O)N2 (stereo not drawn) | 71.7%

SMILES | activity score
O=C(CSc1nc2ccccc2o1)N/N=C/c1ccccc1C(=O)O | -97.9% (active)
O=C(Nc1ccc(Cl)cn1)Nc1cccs1 | -78.6% (active)
Cc1cccc(C(=O)OC(C)CN2CCN(C)CC2)c1 (stereo not drawn) | -64.7% (active)
O=C(c1nnc(-c2ccc(Cl)cc2)o1)C1CCCC1 | -86.2% (active)
CCc1nnc(NC(=O)c2cccs2)s1 | -125% (active)
Cn1c(SCc2nc3ccccc3s2)nnc1-c1ccc2c(c1)OCO2 | -72.1% (active)
COc1ccccc1/C=N/Nc1nc(C)c(C(C)=O)s1 | -154% (active)
Nc1ccc(C(=O)Nc2ccccc2N)cc1 | -714% (active)
Cc1cccc(OC(=O)c2sc3ncn(C)c(=O)c3c2C)c1 | -210% (active)
CCOc1ccc(C(=O)Nc2cc(OC)ccc2OC)cc1 | -88.9% (active)
Cc1nn(C)c(Oc2ccccc2)c1[N+](=O)[O-] | -79.9% (active)
O=[N+]([O-])c1ccc(O)c(/C=N/Nc2ccccc2[N+](=O)[O-])c1 | -63.1% (active)
c1ccc(CN=C2Nc3ccccc3CS2)nc1 | -111% (active)
CCCC(=O)N1c2ccc(-c3csc(N)n3)cc2CC1C (stereo not drawn) | -192% (active)
CCC(=O)NC(=Nc1nc2ccccc2s1)NC(=O)CC | -101% (active)
COc1cccc2[nH]c(C(=O)NCCc3ccccc3)cc12 | -162% (active)
COc1c(O)cc2oc(-c3ccc(O)c(O)c3)cc(=O)c2c1O | -140% (active)
Cc1cccc(N=C2NN=C(c3c[nH]c4ccccc34)CS2)c1 | -102% (active)
O=C(Nc1cccc2ccccc12)c1onc2c1CCCC2 | -204% (active)
O=C(c1cc(COc2ccc(F)cc2F)on1)N1CCOCC1 | -124% (active)
NS(=O)(=O)c1ccc(NC(=S)NC(=O)c2cccc(Br)c2)cc1 | -61.6% (active)
CC(C)(C)C(=O)Nc1ccc(-c2cn3cccnc3n2)cc1 | -130% (active)

SMILES | activity score
CCn1c(=O)c2cc(C(=O)Nc3cccc(C(C)=O)c3)sc2c2ccccc21 | -66.3% (active)
CCc1ccccc1OCC(=O)Nc1ccc2c(c1)OCCO2 | -104% (active)
O=C(Nc1ccc(Cl)cc1)/C(=C1\CCCN1)[N+](=O)[O-] | -97.2% (active)
COc1cccc(C(=O)Nc2ccc(N3CCN(C(=O)c4ccco4)CC3)cc2)c1 | -184% (active)
N#CC(=C1CCCC1)c1nc(-c2ccc(Cl)cc2)cs1 | -189% (active)
COc1ccc2[nH]cc(CCN3C(=O)c4ccc(C(=O)O)cc4C3=O)c2c1 | -169% (active)
COc1cc(CNc2ncn[nH]2)ccc1OCc1ccccc1C | -65.6% (active)
Cc1csc(NC(=O)c2ccc(C)s2)n1 | -174% (active)
CN(c1ccc(O)cc1)c1nc(-c2cccnc2)cs1 | -137% (active)
CNC(C)C#Cc1ccc2sc3cc(OC)c(OC)cc3c(=O)c2c1 (stereo not drawn) | -277% (active)
Cc1ccc(-c2csc(NC(=O)c3cnccn3)n2)cc1C | -97.7% (active)
C/C(=N\NC(=O)c1ccccc1F)c1ccccn1 | 83%
C/C(=N\NC(=O)Cc1ccc(Cl)cc1)c1ccccn1 | 85.6%
Fc1ccc2nc(N3CCCCC3)sc2c1 | -129% (active)
COc1ccc(C(=O)Cc2cnn(-c3ccccc3)c2)c(O)c1 | -147% (active)
Nc1ccccc1SCc1cc([N+](=O)[O-])cc2c1OCOC2 | -66.8% (active)
CN(Cc1ccco1)S(=O)(=O)c1nnc(NC(=O)c2ccccc2)s1 | -95.2% (active)
O=C(c1cc(COc2ccc(F)c(F)c2)on1)N1CCOCC1 | -68.2% (active)
O=C1N=C(N2CCOCC2)S/C1=C\C=C/c1ccccc1 | -170% (active)
Cc1nn(-c2ccccc2)c(Cl)c1/C=C/C(=O)c1ccc(O)cc1 | -125% (active)
